Only some compounds are listed: those with a hit (about 0.77% of all), similar ones and a draw of the others.
RE007 growth inh: less growth of the S. pombe RE007 Vpr strain; S. pombe RE007 Vpr strain, BacTiter-Glo ATP luminescence, 24 h; Potency, µM (series often up to 92.2 µM), usual class: inhibitors; hit rate 0.21% among 360,000; active means well fitted falling curve with a large enough effect; inconclusive means small, poorly fitted or top-dose-only effect; inactive means no such curve, though single readings can be large or run the other way; further: nearly all actives have a fitted effect of over 50% in size
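Fission yeast strain RE007, carrying one chromosomally integrated HIV-1 vpr copy, was seeded at OD 0.01 in PMG+AL medium with 23 nL pinned compound. After 24 h at 30 °C and 99% humidity, viability was read by BacTiter-Glo luminescence.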
NS1 inh: blocks influenza NS1 protein function; Potency, µM (highest dose often 46.1 µM); hit rate 0.4% among 270,000; calls by dose curve; further: actives are rising curves; nearly all actives have a fitted effect of over 50% in size
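S. cerevisiae expressing influenza A NS1, grown in glucose, washed, then diluted 1:100 into pH 6.0 -URA galactose medium with 23 nl compound. Growth recovery read as OD600; NS1-free strain serves as control.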
Tb PYK inh: inhibitors of Trypanosoma brucei pyruvate kinase. TbPYK enzyme, Kinase-Glo Plus ATP luminescence, 45 min. Potency, µM (titrated, usually from 76.8 µM), usual class: inhibitors. hit rate 0.12% among 410,000. AID 624173; further: nearly all actives have a fitted effect of over 50% in size
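Luminescence from Kinase-Glo Plus, added after a 45-minute room-temperature reaction, served as the end-point read-out. The enzyme and substrate were preincubated with compound before ADP (130 uM final) initiated turnover. Concentration-effect curves came from normalized qHTS data.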
LmPK inhibitor: LmPK (Leishmania mexicana) enzyme inhibition; Q27686; purified LmPK, Kinase-Glo ATP luminescence, 1 h; Potency, µM (titrated, usually from 57.5 µM), hits mostly inhibitors; hit rate 0.37% among 290,000; AID 1721
Target sequence (Q27686 whole entry, looked up): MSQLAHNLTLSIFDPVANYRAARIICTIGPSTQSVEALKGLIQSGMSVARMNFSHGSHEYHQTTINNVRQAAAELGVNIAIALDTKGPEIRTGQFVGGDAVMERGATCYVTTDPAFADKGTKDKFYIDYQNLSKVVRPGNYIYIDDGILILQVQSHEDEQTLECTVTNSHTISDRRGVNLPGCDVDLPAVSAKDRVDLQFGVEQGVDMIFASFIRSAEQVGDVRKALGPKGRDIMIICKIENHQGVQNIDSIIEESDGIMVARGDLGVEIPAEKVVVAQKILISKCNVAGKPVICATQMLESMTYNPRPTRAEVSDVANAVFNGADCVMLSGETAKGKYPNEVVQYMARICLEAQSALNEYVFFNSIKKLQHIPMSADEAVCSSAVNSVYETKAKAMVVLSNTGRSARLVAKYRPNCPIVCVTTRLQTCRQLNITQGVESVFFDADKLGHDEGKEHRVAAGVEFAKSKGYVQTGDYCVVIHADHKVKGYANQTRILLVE
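In 50 mM imidazole pH 7.2 with 7 mM MgCl2, LmPK (0.1 nM) turned over PEP (0.5 mM) and ADP (0.1 mM) for 1 h at room temperature. Luciferase read-out of ATP.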
LmPK inh confirm: Confirms inhibition of Leishmania mexicana pyruvate kinase; shares compounds with LmPK inhibitor; purified LmPK, Kinase-Glo ATP luminescence, 1 h; Potency, µM (top dose mostly 57.5 µM), hits mostly inhibitors; hit rate 40% among 150; AID 2559;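 active means compounds giving a full or partial concentration-response curve, as inhibitors or activators; inconclusive means weak, top-dose-only or unclear curve responses; inactive means no response at any tested dose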
Numbers stand for hits; - = inactive; ? = inconclusive; . = no result given; [ ] = another dose, or the depositor's remark. Unless noted, the call rests on the fitted dose curve; in most records, active means well fitted curve in the direction sought with a large enough effect; inconclusive means small, poorly fitted or top-dose-only effect, or another doubt; inactive means no such curve, though single readings can be large; an effect the other way counts as inactive or inconclusive.

SMILES	RE007 growth inh	NS1 inh	Tb PYK inh	LmPK inhibitor	LmPK inh confirm
COC(=O)CSC1=NS(=O)(=O)c2ccccc21	-	-	22.4µM	5.01µM	?
COc1ccc(NC(=O)CSC2=Nc3ccccc3C3=NC(CC(=O)NCCc4ccccc4)C(=O)N23)cc1 (stereo unspecified)	.	.	-	.	.
Cc1ccc2c(Br)cc(Br)c(O)c2n1	.	.	-	.	.
Cc1cc(C)c(Nc2nc3ccccc3n3c(C)nnc23)c(C)c1	.	.	-	.	.
Cc1ccc(-c2cc3c(nn2)-c2ccccc2C3=O)cc1	-	-	?	7.08µM	10.3µM
Cc1cccc(C(=O)Nc2ccc(S(=O)(=O)N3CCC(c4nc5ccccc5s4)CC3)cc2)c1	.	.	-	.	.
CCOc1ccccc1-n1nnc(-c2nc(-c3ccccc3)no2)c1N	.	.	-	.	.
CC1=NN(c2nc3ccccc3[nH]2)C(=O)/C1=C/N(C)C	7.9µM	.	?	14µM	7.3µM
Cc1ccc(S(=O)(=O)c2cn(CC(=O)Nc3cccc(C)c3)c3cc4c(cc3c2=O)OCO4)cc1	.	.	-	.	.
CC(=O)Nc1ccc(C(=O)NNC(=O)CCc2ccccc2)cc1	-	-	-	-	-
CCOC(=O)c1nnn(-c2nonc2N)c1-c1ccc(C)cc1	-	-	-	-	-
COc1ccc(/C=C(/NC(=O)c2ccc(OC)cc2)C(=O)NCCc2c[nH]c3ccccc23)cc1	-	?	-	-	.
COC(=O)c1sc(C(=O)OC)c(C(=O)OC)c1C(=O)OC	-	-	-	-	.
Cc1sc2c(c1C)c(=O)n(-c1ccc(Cl)cc1)c(=O)n2Cc1cc(=O)n2cc(Br)ccc2n1	.	.	-	.	.
CN(Cc1cn(C)nc1-c1cccc(Cl)c1)CC1CCCCO1 (stereo unspecified)	-	-	-	-	-
Cc1cnccc1CN(C)Cc1cn(C)nc1-c1cccc(Cl)c1	-	-	-	-	-
CCOC(=O)c1[nH]c2c(c1Cc1ccccc1)C(=O)CC(c1ccc(Cl)cc1)C2 (stereo unspecified)	.	.	-	.	.
CC(=O)N1CCC2(CC1)CCN(C(=O)Nc1cccc(F)c1)CC2	.	.	-	.	.
O=C(c1ccccc1)c1cc2ccc(O)cc2oc1=O	?	-	?	3.5µM	7.3µM
COc1cccc(NC(=O)CSc2nc3ccccc3cc2Cc2ccccc2)c1	-	-	-	-	-
CC[C@H](C)[C@H](NC(=O)[C@H](CO)NC(=O)[C@H](CC(N)=O)NC(=O)[C@H](CC(C)C)NC(=O)[C@H](Cc1ccc(O)cc1)NC(=O)[C@H](CCCCN)NC(=O)[C@H](CCCCN)NC(=O)[C@@H](NC(=O)[C@H](C)NC(=O)[C@H](CCSC)NC(=O)[C@H](CCC(N)=O)NC(=O)[C@H](CCCCN)NC(=O)[C@H](CCCNC(=N)N)NC(=O)[C@H](CC(C)C)NC(=O)[C@H](CCCNC(=N)N)NC(=O)[C@@H](NC(=O)[C@H](Cc1ccc(O)cc1)NC(=O)[C@H](CC(N)=O)NC(=O)[C@H](CC(=O)O)NC(=O)[C@@H](NC(=O)[C@H](Cc1ccccc1)NC(=O)[C@@H](NC(=O)[C@H](C)NC(=O)[C@H](CC(=O)O)NC(=O)[C@H](CO)NC(=O)[C@@H](N)Cc1c[nH]cn1)C(C)C)[C@@H](C)O)[C@@H](C)O)C(C)C)C(=O)N[C@@H](CC(C)C)C(=O)N[C@@H](CC(N)=O)C(=O)O	.	.	-	.	.
NC(=S)Cc1nc2n(n1)Cc1ccccc1-2	-	-	-	-	.
Cc1ccc(-n2c(O)c(/C=N/NC(=O)C3COc4ccccc4O3)c3ccccc3c2=O)cc1 (stereo unspecified)	-	?	-	-	.
COc1ccc(OC)c(-n2c(-c3cccc(C)c3)n[nH]c2=S)c1	-	-	2.5µM	?	.
CCOC(=O)c1c(C)oc2c1c(CN1CCN(C(=O)OCC)CC1)c(O)c1ccccc12	-	-	-	-	.
SMILES	RE007 growth inh	NS1 inh	Tb PYK inh	LmPK inhibitor	LmPK inh confirm
CCOC(=O)c1ccc(NC(=O)Nc2ccc3c4c(cccc24)C(=O)N3CC)cc1	-	-	-	-	-
COc1ccccc1-n1c(CNC(=O)c2cccs2)n[nH]c1=S	-	.	?	?	.
CCOc1ccccc1NC(=O)N1CCCC(c2nc3c(nnn3Cc3ccc(C)cc3)c(=O)[nH]2)C1 (stereo unspecified)	-	-	-	-	.
O=C1CCC(=O)N1c1ccccc1-c1ccccc1	-	-	-	-	.
Fc1ccc(-c2cc(-c3nc(-c4ccccc4)no3)[nH]n2)cc1	.	.	-	.	.
CN(Cc1ccncc1)C1CC(=O)N(c2ccc(Cl)cc2)C1=O (stereo unspecified)	50µM	-	-	-	.
Oc1ccc(C23CC4CC(CC(C4)C2)C3)cc1O	?	-	?	0.28µM	-
O=C(/C=C/Nc1ccccc1Br)c1ccccn1	-	-	?	5µM	21µM
O=C(NCc1n[nH]c(=S)n1-c1cccc(Cl)c1)c1ccc(S(=O)(=O)N2CCCC2)cc1	-	-	?	-	.
CN(Cc1ccon1)Cc1cn(C)nc1-c1cccc(Cl)c1	-	-	-	12.6µM	-
CCOc1ccc(OCC(=O)Nc2nccs2)cc1	?	-	22µM	10µM	13µM
CCc1n[nH]c(=S)n1/N=C/c1ccc2c(c1)OCO2	-	-	?	-	-
COC(=O)c1cc(NC(=O)CN(c2ccccc2)S(=O)(=O)N(C)C)ccc1Cl	.	.	-	.	.
O=C(O)CN1C(=O)C=CC1=O	-	.	-	.	.
CCCCCCCCCCCC[n+]1ccc2ccccc2c1	.	.	-	.	.
CCOc1ccc(CN(CCC#N)C(=S)NC(=O)c2ccccc2)cc1	-	-	-	?	.
O=C(NCc1ccc(F)cc1)c1cc2n(n1)CCCN(Cc1ccc(F)cc1)C2=O	.	.	-	.	.
COn1c(SCc2ccc(Cl)cc2)nc2ccccc2c1=O	-	-	-	-	-
COC(=O)c1sc(NC(=O)c2ccoc2C)nc1C	-	-	-	7.1µM	16µM
CCCCOc1ccc(C(=O)OCC(=O)N2CCOCC2)cc1	-	-	-	-	.
c1ccc(-c2nc(-c3ccccn3)no2)cc1	?	-	?	3.5µM	15µM
O=[N+]([O-])c1ccc(/C=C/c2ccc3ccccc3n2)cc1	-	.	-	?	.
COC(=O)CSc1ccccc1C(=O)OC	-	-	-	-	.
Cc1ccc2oc(-c3cccc(N)c3)nc2c1	32µM	.	-	-	.
Cc1cccc(C(=O)NC2CCN(C(=S)NCc3ccco3)CC2)c1	-	-	-	-	-
SMILES	RE007 growth inh	NS1 inh	Tb PYK inh	LmPK inhibitor	LmPK inh confirm
Cc1ccc(Oc2ccccc2/C=C2\SC(=O)N(C)C2=O)cc1	-	-	-	-	-
Cc1cnccc1CN(C)Cc1cn(C)nc1-c1ccc(Oc2ccccc2)cc1	-	-	-	-	-
O=C1C=CC(=O)N1CCCCCCN1C(=O)C=CC1=O	8.9µM	-	10µM	?	?
Cc1cccc(NC(=O)c2oc3ccccc3c2NC(=O)c2cc(=O)c3ccc(C)cc3o2)c1	.	.	-	.	.
O=S(=O)(O)OCC1OC(COS(=O)(=O)O)(C2(OS(=O)(=O)O)OC(CO)C(OS(=O)(=O)O)C(OS(=O)(=O)O)C2OS(=O)(=O)O)C(OS(=O)(=O)O)C1OS(=O)(=O)O (stereo unspecified)	.	.	-	.	.
CCOc1ccc(NC(=O)Nc2ccccc2C(N)=O)cc1	?	-	-	3.2µM	10µM
COC(=O)C1=C(C)NC2=C(C(=O)C(C(=O)OC)C(c3ccc(OC)cc3)C2)C1c1ccccn1 (stereo unspecified)	-	-	-	-	-
O=C(c1ccccc1)n1c(=S)nc2ccccn21	-	-	?	4.47µM	18.3µM
O=C(NC(=O)c1ccccc1)Nc1ccccn1	.	-	.	4.5µM	13µM
CC(C)(C)c1ccc(CN(Cc2ccco2)Cc2nnnn2C2CCCC2)cc1	-	-	-	-	-
Cc1ccc(C)c(/C(O)=C2/C(=O)C(=O)N(CCN3CCOCC3)C2c2ccco2)c1 (stereo unspecified)	-	?	-	-	-
